# Rows were chosen to be rich in hits. Some 1.9% of all compounds tested hit in one or more screens of this group.
# Jurkat autofluor: compound autofluorescence on Jurkat cells, primary screen, artefact control for VLA-4 allosteric ligand project, cell-based, flow cytometry | hit rate 0.61% among 24,000 | stronger effect = higher value; 1 = vehicle-only cell background | fluorescence ratio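 (tested at 10 µM compound in the well)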 | AID 576, 2007;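 active = fluorescence ratio above 2.44, which is 1 plus 3 SD of all ratios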;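 note: green fluorescence of cells measured with 488 nm excitation and 530 nm emission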
# VLA-4 antagonist: inhibitors of LDV-FITC binding to Mn2+-activated VLA-4, primary screen, Jurkat cells; LDV-FITC binding with Mn2+, flow cytometry; 100% = Mn2+-driven binding gain fully reversed; inhibition, % at 10 µM (by protocol); hit rate 0.2% among 24,000; AID 529, 2006;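 active = inhibition above 50%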;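 note: 0% = Mn2+ stimulated cells lacking compound and 100% = ligand binding without Mn2+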
# VLA-4 agonist: enhancers of LDV-FITC binding to VLA-4 integrin, primary screen, Jurkat cells, flow cytometry. 24,000 tested, under 10 active. Integrin alpha-4 (Homo sapiens), P13612. activation, % at 10 µM (by protocol). AID 528, 2006;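 active = fluorescent ligand binding to cells raised by more than 40% of the manganese-induced maximum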;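 note: 0% = ligand binding without compound and 100% = manganese-stimulated maximal binding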
# FPRL1 ligand: human FPRL1 ligands by binding competition, primary screen, cell-based, FPR counter-screen, flow cytometry | FPRL1-expressing cells, fluorescent ligand binding inhibition | inhibition, % (test concentration not listed) | hit rate 0.3% among 24,000 | AID 441, 2006;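 note: 0% = buffer alone and 100% = receptor blocker peptide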
# FPR ligand: human FPR ligands by binding competition, primary screen, cell-based, FPRL1 counter-screen, flow cytometry | FPR-expressing cells, fluorescent ligand binding | AID 440, 2006 | hit rate 0.74% among 24,000 | fMet-Leu-Phe receptor (Homo sapiens), P21462 | inhibition, % (concentration not given with the values);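 note: 0% = buffer wells and 100% = receptor blocker peptide wells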
# 26S disassembly: inhibitors of ATP-driven 26S proteasome dissociation, primary screen, biochemical, bead-based flow cytometry, GFP-tagged proteasome. anti-FLAG beads, GFP-proteasome disassembly. inhibition of disassembly, % (test concentration not listed). hit rate 0.2% among 24,000. AID 751, 2007;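 active = inhibition of disassembly above about 33%, limit read from the data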;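 note: plate controls were ATP control with full disassembly for no effect and ATP-gamma-S intact proteasomes for full effect; higher percent means more bead fluorescence retained so stronger block of disassembly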
# * marks the source's active call; other numbers are inactive results. Cut-off read from the data, not from the text of the source, unless noted: active = inhibition above about 30%; inconclusive = no clear call, values can overlap the other calls; inactive = below that.
SMILES,Jurkat autofluor,VLA-4 antagonist,VLA-4 agonist,FPRL1 ligand,FPR ligand,26S disassembly
CC1=C(C(=O)OC(C)C)[C@]2(C(=O)N(CC(N)=O)c3ccccc32)C(C#N)=C(N)O1,0.95,-4,-2,50*,24,-1
CCCC(C)(COC(N)=O)COC(=O)NC(C)C (stereo not given),1,-12,-2,-3,-3,-2
